Source: PubChem BioAssay (EPA / NIEHS)
Several values for one entry are separate records, joined by “and”; a condition that tells them apart may be missing. Equal values may be shown once. Inconclusive results are not listed. The source holds several records for some structures; these can differ, active in one and inactive in another. Activity calls are given as the source filed them. Rule for the calls: active = hit-call score of the fitted dose curve at least 0.9, where 1 is the maximum; inconclusive = response in the unintended direction; inactive = score below 0.9.

System: not listed separately
Test: TOX21_p53_BLA_p3_viability: Viability Assessment in the Tox21 HCT-116 p53 Agonism Beta-lactamase Assay, Phase 3 (AID 2283593);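 note: cells exposed to compound for 16 h before reading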
Outline: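 HCT-116 cells (4000/well) rested 5 h at 37C, then got DMSO compounds by pin tool (217-fold dilution) for 16 h at 37C, 5% CO2. After the bla read, CellTiter-Glo was added and luminescence read at 30 min, room temperature.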
For `CCOP(=O)(NC(C)C)Oc1ccc(SC)c(C)c1` (stereo not drawn), the outcome was “inactive”.
With `COc1cc(OC)nc(Sc2cccc(Cl)c2C(=O)O)n1` the outcome was “inactive”.
In the case of `CCOP(=S)(OCC)Oc1ccc2c(C)c(Cl)c(=O)oc2c1`, the outcome is reported as “inactive”.
With `CC(=NC#N)N(C)Cc1ccc(Cl)nc1` the outcome was “inactive”.
For `CN(C)NC(=O)CCC(=O)O`, the outcome was “inactive”.
In the case of `FC(F)C(F)(F)OCC(Cn1cncn1)c1ccc(Cl)cc1Cl` (stereo not drawn), the outcome is reported as “inactive”.
For `CCc1cccc(C)c1N(C(=O)CCl)C(C)COC` (stereo not drawn), the outcome was “inactive”.
For `COP(=O)(OC)C(O)C(Cl)(Cl)Cl` (stereo not drawn), the outcome was “inactive”.
In the case of `CC(C)=CC1C(C(=O)OCN2C(=O)C3=C(CCCC3)C2=O)C1(C)C` (stereo not drawn), the outcome is reported as “inactive”.
For `CC(C)N(C(=O)SCC(Cl)=C(Cl)Cl)C(C)C`, the outcome was “inactive”.
In the case of `CCC(=O)Nc1ccc(Cl)c(Cl)c1`, the outcome is reported as “inactive”.
With `COc1cccc(C(=O)NN(C(=O)c2cc(C)cc(C)c2)C(C)(C)C)c1C` the outcome was “inactive”.
In the case of `S=C1NCCN1`, the outcome is reported as “inactive”.
For `CCOP(=S)(OCC)Oc1cc(C)nc(C(C)C)n1`, the AC50 was 49.5 µM (active) and the outcome was “inactive”.
For `C#CCC1=C(C)C(OC(=O)C2C(C=C(C)C)C2(C)C)CC1=O` (stereo not drawn), the outcome was “inactive”.
For `CCOC(=O)CC(SP(=O)(OC)OC)C(=O)OCC` (stereo not drawn), the outcome was “inactive”.
For `CON=C(C(=O)OC)c1ccccc1CON=C(C)c1cccc(C(F)(F)F)c1`, the outcome was “inactive”.
With `CCOP(=S)(OCC)Oc1ccc([N+](=O)[O-])cc1` the outcome was “inactive”.
In the case of `Cc1cc(C2CC2)nc(Nc2ccccc2)n1`, the outcome is reported as “inactive”.
For `C[Si](Cn1cncn1)(c1ccc(F)cc1)c1ccc(F)cc1`, the outcome was “inactive”.
With `CCC(CC)Nc1c([N+](=O)[O-])cc(C)c(C)c1[N+](=O)[O-]` the outcome was “inactive”.
For `O=c1ccc(=O)[nH][nH]1`, the outcome was “inactive”.
For `CC1(C(=O)Nc2ccc(O)c(Cl)c2Cl)CCCCC1`, the outcome was “inactive”.
For `CNC(=O)ON=C(SC)C(=O)N(C)C`, the outcome was “inactive”.
In the case of `Nc1nc(N)nc(NC2CC2)n1`, the outcome is reported as “inactive”.
In the case of `CSC1=N[C@@](C)(c2ccccc2)C(=O)N1Nc1ccccc1`, the outcome is reported as “inactive”.
With `CC[C@H](C)[C@H]1O[C@]2(C=C[C@@H]1C)C[C@@H]1C[C@@H](C/C=C(\C)[C@@H](O[C@H]3C[C@H](OC)[C@@H](O[C@H]4C[C@H](OC)[C@@H](NC)[C@H](C)O4)[C@H](C)O3)[C@@H](C)/C=C/C=C3\CO[C@@H]4[C@H](O)C(C)=C[C@@H](C(=O)O1)[C@]34O)O2` the AC50 was 14.4 µM (active).
In the case of `N#CSCSC#N`, the AC50 is reported as 60.7 µM (active) and 78.2 µM (active).
In the case of `COP(=O)(NC(C)=O)SC` (stereo not drawn), the outcome is reported as “inactive”.
With `CCCOCC(=Nc1ccc(Cl)cc1C(F)(F)F)n1ccnc1` the AC50 was 35.4 µM (active).
With `C#CC(C)(C)NC(=O)c1cc(Cl)cc(Cl)c1` the outcome was “inactive”.

Target: Cellular tumor antigen p53 (Homo sapiens) (UniProt P04637)
Sequence (P04637 whole entry, looked up): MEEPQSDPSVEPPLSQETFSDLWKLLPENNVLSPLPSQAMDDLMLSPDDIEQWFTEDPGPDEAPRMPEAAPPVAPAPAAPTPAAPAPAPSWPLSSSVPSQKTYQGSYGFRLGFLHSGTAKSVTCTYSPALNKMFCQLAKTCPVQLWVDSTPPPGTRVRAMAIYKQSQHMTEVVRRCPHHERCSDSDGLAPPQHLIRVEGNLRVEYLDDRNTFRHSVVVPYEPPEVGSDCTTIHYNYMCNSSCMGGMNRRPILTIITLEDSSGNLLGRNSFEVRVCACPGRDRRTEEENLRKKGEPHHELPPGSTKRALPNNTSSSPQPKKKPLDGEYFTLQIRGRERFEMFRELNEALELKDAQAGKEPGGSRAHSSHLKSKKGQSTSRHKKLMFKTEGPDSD
Test: TOX21_p53_BLA_p3_ratio: Tox21 HCT-116 p53 Agonism Beta-lactamase Assay, Ratio, Phase 3 (AID 2283596)
Outline: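 HCT116 p53-bla cells (4000/well) given compound in DMSO (217-fold dilution) after 5 h, incubated 16 h at 37C. CCF4-AM substrate 2 h at room temperature; 460/530 nm emission ratio, gain fitted against DMSO.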
With `CCOP(=S)(OCC)Oc1ccc2c(C)c(Cl)c(=O)oc2c1` the outcome was “inactive”.
In the case of `CC(C)=CC1C(C(=O)OCN2C(=O)C3=C(CCCC3)C2=O)C1(C)C` (stereo not drawn), the outcome is reported as “inactive”.
For `CCCCOC(=O)c1ccccc1C(=O)O`, the outcome was “inactive”.
With `S=C1NCCN1` the outcome was “inactive”.
In the case of `C#CCC1=C(C)C(OC(=O)C2C(C=C(C)C)C2(C)C)CC1=O` (stereo not drawn), the outcome is reported as “inactive”.
With `CCOP(=S)(OCC)Oc1ccc([N+](=O)[O-])cc1` the outcome was “inactive”.

System: not listed separately
Test: TOX21_p53_BLA_p4_viability: Viability Assessment in the Tox21 HCT-116 p53 Agonism Beta-lactamase Assay, Phase 4 (AID 2283597);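 note: hits lower the luminescence signal meaning cytotoxicity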
Outline: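 HCT116 p53-bla cells (4000/well) rested 5 h at 37C, then received compounds in DMSO (217-fold dilution) for 16 h at 37C, 5% CO2. CellTiter-Glo was added after the CCF4-AM read, and luminescence was read after 30 min at room temperature.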
In the case of `CCOP(=O)(NC(C)C)Oc1ccc(SC)c(C)c1` (stereo not drawn), the outcome is reported as “inactive”.
In the case of `COc1cc(OC)nc(Sc2cccc(Cl)c2C(=O)O)n1`, the outcome is reported as “inactive”.
With `CCOP(=S)(OCC)Oc1ccc2c(C)c(Cl)c(=O)oc2c1` the outcome was “inactive”.
For `CC(=NC#N)N(C)Cc1ccc(Cl)nc1`, the outcome was “inactive”.
For `CN(C)NC(=O)CCC(=O)O`, the outcome was “inactive”.
With `FC(F)C(F)(F)OCC(Cn1cncn1)c1ccc(Cl)cc1Cl` (stereo not drawn) the AC50 was 60.5 µM (active).
With `CCc1cccc(C)c1N(C(=O)CCl)C(C)COC` (stereo not drawn) the outcome was “inactive”.
In the case of `COP(=O)(OC)C(O)C(Cl)(Cl)Cl` (stereo not drawn), the outcome is reported as “inactive”.
With `CC(C)=CC1C(C(=O)OCN2C(=O)C3=C(CCCC3)C2=O)C1(C)C` (stereo not drawn) the AC50 was 46.1 µM (active) and the outcome was “inactive”.
With `CC(C)N(C(=O)SCC(Cl)=C(Cl)Cl)C(C)C` the outcome was “inactive”.
With `CCCCOC(=O)c1ccccc1C(=O)O` the outcome was “inactive”.
With `CCC(=O)Nc1ccc(Cl)c(Cl)c1` the outcome was “inactive”.
In the case of `S=C1NCCN1`, the outcome is reported as “inactive”.
In the case of `CCOP(=S)(OCC)Oc1cc(C)nc(C(C)C)n1`, the outcome is reported as “inactive”.
In the case of `CCCCSP(=O)(SCCCC)SCCCC`, the outcome is reported as “inactive”.
With `CCOP(=S)(OCC)SCCSCC` the outcome was “inactive”.
With `C#CCC1=C(C)C(OC(=O)C2C(C=C(C)C)C2(C)C)CC1=O` (stereo not drawn) the outcome was “inactive”.
In the case of `CCOC(=O)CC(SP(=O)(OC)OC)C(=O)OCC` (stereo not drawn), the outcome is reported as “inactive”.
For `CON=C(C(=O)OC)c1ccccc1CON=C(C)c1cccc(C(F)(F)F)c1`, the outcome was “inactive”.
In the case of `Cc1cc(C2CC2)nc(Nc2ccccc2)n1`, the AC50 is reported as 64.9 µM (active).
For `C[Si](Cn1cncn1)(c1ccc(F)cc1)c1ccc(F)cc1`, the AC50 was 53 µM (active) and the outcome was “inactive”.
For `CCC(CC)Nc1c([N+](=O)[O-])cc(C)c(C)c1[N+](=O)[O-]`, the outcome was “inactive”.
With `O=c1ccc(=O)[nH][nH]1` the outcome was “inactive”.
With `CCCSP(=O)(OCC)Oc1ccc(Br)cc1Cl` (stereo not drawn) the outcome was “inactive”.
For `CC1(C(=O)Nc2ccc(O)c(Cl)c2Cl)CCCCC1`, the outcome was “inactive”.
For `CNC(=O)ON=C(SC)C(=O)N(C)C`, the outcome was “inactive”.
For `Nc1nc(N)nc(NC2CC2)n1`, the outcome was “inactive”.
In the case of `CSC1=N[C@@](C)(c2ccccc2)C(=O)N1Nc1ccccc1`, the outcome is reported as “inactive”.
For `CC[C@H](C)[C@H]1O[C@]2(C=C[C@@H]1C)C[C@@H]1C[C@@H](C/C=C(\C)[C@@H](O[C@H]3C[C@H](OC)[C@@H](O[C@H]4C[C@H](OC)[C@@H](NC)[C@H](C)O4)[C@H](C)O3)[C@@H](C)/C=C/C=C3\CO[C@@H]4[C@H](O)C(C)=C[C@@H](C(=O)O1)[C@]34O)O2`, the AC50 was 8.89 µM (active).
In the case of `N#CSCSC#N`, the AC50 is reported as 51.1 µM (active) and 61.9 µM (active).
For `COP(=O)(NC(C)=O)SC` (stereo not drawn), the outcome was “inactive”.
With `CCCOCC(=Nc1ccc(Cl)cc1C(F)(F)F)n1ccnc1` the AC50 was 24.9 µM (active).
In the case of `C#CC(C)(C)NC(=O)c1cc(Cl)cc(Cl)c1`, the outcome is reported as “inactive”.
